According to PubChem BioAssay:

Key:
[1] = system: Botulinum neurotoxin type F light chain protease (Clostridium botulinum); test: Clostridium botulinum type F light chain protease inhibitors, microsphere substrate cleavage, validation (AID 588459); conditions: multiplex microsphere protease substrate cleavage assay, flow cytometry; at 10 µM; active compounds read high
[2] = target: Botulinum neurotoxin type A (Clostridium botulinum) (UniProt P0DPI0); test: BoNT/A light chain protease inhibitors, biochemical, multiplex microsphere flow cytometry, validation set (AID 588460); conditions: at 10 µM, active compounds read high
[3] = target: Lethal factor (Bacillus anthracis) (UniProt P15917); test: Bacillus anthracis lethal factor inhibition, microsphere flow cytometry protease assay, validation at 10 µM (AID 588461); conditions: multiplex microsphere protease cleavage assay, active compounds read high

Measured: inhibition

Sequence of Botulinum neurotoxin type A (Clostridium botulinum) (P0DPI0 whole entry, looked up): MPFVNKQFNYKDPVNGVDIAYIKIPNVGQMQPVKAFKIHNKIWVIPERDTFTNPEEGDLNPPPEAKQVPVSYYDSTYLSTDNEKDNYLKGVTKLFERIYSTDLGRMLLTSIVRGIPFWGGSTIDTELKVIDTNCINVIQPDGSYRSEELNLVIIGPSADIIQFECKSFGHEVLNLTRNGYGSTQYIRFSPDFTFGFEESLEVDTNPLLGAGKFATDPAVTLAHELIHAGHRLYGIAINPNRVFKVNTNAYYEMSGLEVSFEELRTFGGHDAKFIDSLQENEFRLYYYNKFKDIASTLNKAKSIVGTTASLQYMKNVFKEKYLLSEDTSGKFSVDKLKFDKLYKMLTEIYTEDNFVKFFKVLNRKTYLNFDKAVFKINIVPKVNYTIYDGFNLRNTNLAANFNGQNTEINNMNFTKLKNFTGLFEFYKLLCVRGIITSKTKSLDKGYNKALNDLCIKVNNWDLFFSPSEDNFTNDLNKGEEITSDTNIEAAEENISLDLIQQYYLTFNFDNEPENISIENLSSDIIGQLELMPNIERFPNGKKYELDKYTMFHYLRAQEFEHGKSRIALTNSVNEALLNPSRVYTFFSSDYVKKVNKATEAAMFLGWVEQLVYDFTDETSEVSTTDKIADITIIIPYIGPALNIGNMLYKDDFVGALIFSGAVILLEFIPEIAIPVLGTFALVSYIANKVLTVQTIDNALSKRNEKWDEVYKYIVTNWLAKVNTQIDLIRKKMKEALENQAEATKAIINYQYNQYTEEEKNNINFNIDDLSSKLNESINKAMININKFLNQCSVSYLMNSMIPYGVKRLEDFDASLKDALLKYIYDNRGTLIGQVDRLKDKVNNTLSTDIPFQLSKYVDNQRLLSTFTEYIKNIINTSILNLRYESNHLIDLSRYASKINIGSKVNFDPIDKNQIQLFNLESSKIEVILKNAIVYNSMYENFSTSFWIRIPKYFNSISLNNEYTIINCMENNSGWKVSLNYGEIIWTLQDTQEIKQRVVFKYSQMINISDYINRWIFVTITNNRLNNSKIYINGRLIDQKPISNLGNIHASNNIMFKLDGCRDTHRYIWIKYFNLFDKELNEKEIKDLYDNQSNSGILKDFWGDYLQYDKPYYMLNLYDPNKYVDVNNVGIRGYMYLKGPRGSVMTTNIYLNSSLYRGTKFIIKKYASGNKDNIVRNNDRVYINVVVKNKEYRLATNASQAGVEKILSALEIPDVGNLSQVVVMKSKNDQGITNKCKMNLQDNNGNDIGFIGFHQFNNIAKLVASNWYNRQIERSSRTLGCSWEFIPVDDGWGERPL
Sequence of Lethal factor (Bacillus anthracis) (P15917 whole entry, looked up): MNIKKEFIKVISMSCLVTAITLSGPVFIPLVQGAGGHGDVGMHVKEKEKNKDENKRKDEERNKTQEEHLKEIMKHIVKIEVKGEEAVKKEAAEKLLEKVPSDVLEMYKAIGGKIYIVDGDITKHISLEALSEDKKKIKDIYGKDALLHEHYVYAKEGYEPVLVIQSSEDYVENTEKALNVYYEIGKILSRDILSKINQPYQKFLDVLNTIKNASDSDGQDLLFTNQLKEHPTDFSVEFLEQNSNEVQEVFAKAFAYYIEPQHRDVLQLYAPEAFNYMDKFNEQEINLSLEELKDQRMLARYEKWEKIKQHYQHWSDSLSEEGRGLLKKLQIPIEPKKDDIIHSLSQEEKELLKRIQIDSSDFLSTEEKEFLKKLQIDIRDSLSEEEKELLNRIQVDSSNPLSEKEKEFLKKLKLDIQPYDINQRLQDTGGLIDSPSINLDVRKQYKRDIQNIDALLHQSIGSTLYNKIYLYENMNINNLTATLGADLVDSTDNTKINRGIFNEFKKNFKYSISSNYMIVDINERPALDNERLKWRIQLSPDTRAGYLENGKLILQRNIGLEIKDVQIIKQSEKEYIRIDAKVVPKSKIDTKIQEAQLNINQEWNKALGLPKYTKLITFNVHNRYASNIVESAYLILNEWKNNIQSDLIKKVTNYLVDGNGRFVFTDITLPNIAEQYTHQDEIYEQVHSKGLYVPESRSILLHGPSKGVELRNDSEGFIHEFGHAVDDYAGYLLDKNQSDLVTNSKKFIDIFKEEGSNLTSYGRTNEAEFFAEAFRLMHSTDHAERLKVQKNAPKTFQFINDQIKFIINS

Cc1nc2cc3ccccc3cc2c(=O)[nH]1
inactive: [1] -2% | [2] 1.5% | [3] 3.7%

CCCCCC(O)c1cccc(OCc2ccc3ccccc3n2)c1 (centres undefined)
inactive: [1] 0.9% | [2] 0.6% | [3] -0.8%

CCCNC(C)C(=O)Nc1ccccc1C (centres undefined)
inactive: [1] 0.2% | [2] 0.2% | [3] -4.8%

O=C(Nc1cccc(C(=O)O)c1)/C(=C\c1ccccc1)NC(=O)c1ccccc1
inactive: [1] 1.8% | [2] 0.3% | [3] -0.8%

Cc1cccc(C)c1NS(=O)(=O)c1ccc(NC(=O)c2ccc(Cl)c([N+](=O)[O-])c2)cc1
inactive: [1] 2.3% | [2] -0.2% | [3] 0.9%

COc1ccc(C(=O)CC2OC(=O)c3c2ccc(OC)c3OC)cc1 (centres undefined)
inactive: [1] 0.2% | [2] 0.7% | [3] 3.4%

Nc1cc(-c2ccncc2)c[nH]c1=O
inactive: [1] -3.2% | [2] -2% | [3] -5.1%

N#C/C(C(N)=O)=c1/ccc2c(c1)N1C3=C(CCCC3)CC3CCCCC31N=2 (centres undefined)
inactive: [1] -0.8% | [2] 2.4% | [3] -2.3%

CC(=O)O[C@H]1C[C@@]2(C)[C@@H](C[C@@H](O)[C@H]3[C@@]4(C)CC[C@@H](O)[C@@H](C)C4CC[C@@]32C)/C1=C(\CCC=C(C)C)C(=O)O (some centres undefined)
inactive: [1] -2.5% | [2] -0.2% | [3] 1.4%

COc1c(C=O)c(CCN(C)C(=O)c2ccc(F)cc2)cc2c1OCO2
inactive: [1] 3% | [2] -1.5% | [3] -4.4%

O=C(O)c1cccnc1
inactive: [1] 1.8% | [2] 2% | [3] 2.5%

O=C1C2C3C=CC(C4CC34)C2C(=O)N1/N=C/c1ccc(-c2ccc([N+](=O)[O-])cc2)o1 (centres undefined)
inactive: [1] 2.1% | [2] 3.4% | [3] -1.8%

COCCCN1C(=O)/C(=C\c2cccs2)C(C(=O)OC)=C1C
inactive: [1] -1.3% | [2] -0.8% | [3] 3.3%

CCCCCCC(=O)N(O)C1CC(=O)N(Cc2ccccc2)C1=O (centres undefined)
inactive: [1] 0.4% | [2] -0.7% | [3] 3.7%

CC1CCc2cc(F)cc3c(=O)c(C(=O)O)cn1c23 (centres undefined)
inactive: [1] 3.2% | [2] 1.8% | [3] 3.5%

O=c1ccn([C@@H]2O[C@H](CO)[C@@H](O)[C@H]2O)c(=O)[nH]1
inactive: [1] 0.8% | [2] -0.2% | [3] 1.9%

Cn1c2[n+](c3ccc(Cl)cc3c1=O)Cc1ccccc1-2
inactive: [1] 0.8% | [2] -1% | [3] -7.8%

CC1(CC(=O)Nc2ccccc2)NC(=S)N(c2ccccc2)N1 (centres undefined)
inactive: [1] 3% | [2] 0% | [3] 5.1%
